# Source: PubChem BioAssay AID504329 (Southern Research Specialized Biocontainment Screening …, 2011)
# Screen size: about 340,000 compounds; about 1,000 (0.29%) were called active. No stated cut-off is given here; in the data, inconclusive means inhibition above about 27% without an active follow-up result; inactive means below that. These entries were drawn from the full list. Measured potencies and affinities stand elsewhere.
# Experiment: NS1A inhibition, H1N1 influenza, cell based functional assay (AID 504329)
# Conditions: percent inhibition, at 12.5 µM, hits give high values
row,Structure (SMILES),inhibition
1,COc1ccc(NC(=S)N(CCCN2CCOCC2)Cc2cn(C)c3ccccc23)cc1OC,2.8% (inactive)
2,COc1ccc(OCc2nnc(SCc3ccc(C(=O)O)cc3)o2)cc1,5.27% (inactive)
3,O=C(NC1CCCC1)C(c1ccc(F)cc1)N(C(=O)c1csnn1)c1ccccc1F (stereo not given),-6.01% (inactive)
4,Cn1cc(CN2CCC(n3nccc3NC(=O)CCCc3ccccc3)CC2)cn1,-14% (inactive)
5,COc1ccc(-c2cc(C(=O)NCCN3CCOCC3)c3ccccc3n2)cc1OC,23% (inactive)
6,O=C(CSc1nnc(Nc2ccccc2)s1)Nc1cccc(S(=O)(=O)N2CCCCC2)c1,-4.99% (inactive)
7,CS(=O)(=O)Nc1ccccc1C(=O)OCC(=O)N1CCC(c2ccccc2)=N1,-6.95% (inactive)
8,O=C(CCS(=O)(=O)c1ccc(F)cc1)Nc1nc(-c2ccncc2)cs1,-5.43% (inactive)
9,Cc1ccc(S(=O)(=O)CCC(=O)Nc2nc(-c3ccccn3)cs2)cc1,7.88% (inactive)
10,O=C(CCS(=O)(=O)c1ccccc1)Nc1nc(-c2ccc(F)cc2)cs1,-4.12% (inactive)
11,O=C(CCS(=O)(=O)c1ccccc1)Nc1nc(-c2cccs2)cs1,-56.6% (inactive)
12,CC(C)Oc1ccc(S(=O)(=O)N2CCCCC2)cc1NC(=O)CN1C(=O)NC(C)(C2CC2)C1=O (stereo not given),-3.52% (inactive)
13,O=C(C1CCN(S(=O)(=O)c2ccccc2)CC1)N1CCCCCC1,12.9% (inactive)
14,CC(C)(C)C(=O)CSc1nc2ncc(Br)cc2[nH]1,0.51% (inactive)
15,Cc1cccc(-n2cnc(C(=O)N/N=C/c3ccccc3)c2)n1,-4.63% (inactive)
16,Cc1ccc(NC(=O)c2cn(-c3cccc(C)n3)cn2)cc1,-6.72% (inactive)
17,COC(=O)c1ccc(NC(=O)c2cn(-c3cccc(C)n3)cn2)cc1,-7.7% (inactive)
18,C/C(=N/NC(=O)c1cn(-c2cccc(C)n2)cn1)c1ccc(C)cc1,3.85% (inactive)
19,COc1ccc(OC)c(NC(=O)COC(=O)[C@H](Cc2ccccc2)NC(=O)c2ccco2)c1,-3.78% (inactive)
20,O=C(c1ccc(Cn2c(=S)[nH]c3ccc(N4CCOCC4)cc3c2=O)cc1)N1CCN(c2ccc(F)cc2)CC1,-6.32% (inactive)
21,COc1cc(CN(C)C)cc(C=O)c1O,1.87% (inactive)
22,Nc1nc2cc(Br)ccc2o1,-24.5% (inactive)
23,COc1cc(C(C)=O)ccc1OCC(=O)Nc1cc(Cl)ccc1-n1cncn1,-5.4% (inactive)

row,Structure (SMILES),inhibition
1,O=C(NCC(=O)N(c1ccc(F)cc1)C(C(=O)NC1CCCC1)c1cccnc1)c1cccs1 (stereo not given),-7.6% (inactive)
2,O=C(CN1C(=O)c2cccnc2Oc2ccc(Cl)cc21)N1CCCC1,-12.6% (inactive)
3,O=C1c2ccccc2CN1CCNS(=O)(=O)c1ccc2ccccc2c1,0.05% (inactive)
4,CCN(Cc1nc2cc(Cl)ccc2c(=O)[nH]1)C(=O)c1cc2c(s1)CCCCC2,-9.24% (inactive)
5,CC1(C(=O)NCc2cc(F)cc(C(F)(F)F)c2)C=CC2(CCCCC2)N1C(=O)c1ccccc1 (stereo not given),-9.29% (inactive)
6,CS(=O)(=O)N(CC(=O)NCC1CCCO1)Cc1ccc(Cl)cc1 (stereo not given),-3.33% (inactive)
7,O=C(NNc1c2ccccc2nc2ccccc12)c1ccccc1Cl,-1.62% (inactive)
8,O=C(NNc1c2ccccc2nc2ccccc12)c1ccccc1O,-2.01% (inactive)
9,Cc1cccc(C)c1NC(=O)CN(C)C(=O)C(c1ccccc1)c1ccccc1,-4.5% (inactive)
10,COc1ccc(COC(=O)CCS(=O)(=O)c2ccc(C)cc2)cc1F,-5.19% (inactive)
11,CN(C)CCNc1ccc(CO)c2oc3ccc(O)cc3c(=O)c12,2.86% (inactive)
12,CN(C)CCNc1ccc(CO)c2sc3ccc(O)cc3c(=O)c12,21.9% (inactive)
13,CCN(CC)CCCNc1ccc2ncn3c4ccc(O)cc4c(=O)c1c23,18.1% (inactive)
14,CCN(CC)CCNc1ccc(CO)c2sc3ccccc3c(=O)c12,-1.15% (inactive)
15,CCOC(=O)N1CCN(C(=O)CN(C)S(=O)(=O)c2ccc3c(c2)c(=O)n(C)c(=O)n3C)CC1,1.25% (inactive)
16,CCn1nc(C)c(/C=N\NC(=O)c2cccc(OC)c2)c1C,-6.26% (inactive)
17,O=C(Nc1cccnc1)C1CCN(S(=O)(=O)c2cccc3nonc23)CC1,7.53% (inactive)
18,COc1cc(/C=C2\SC(=S)N(Nc3ccccc3)C2=O)ccc1O,16.4% (inactive)
19,CCOc1cc(/C=C2\SC(=S)N(Nc3ccccc3)C2=O)ccc1O,-19.7% (inactive)
20,N#CC1=C2SCCN2C(=O)C(C#N)C12CCCCC2 (stereo not given),-0.17% (inactive)
21,Cc1cc(C)c2oc(=O)cc(CN3CCN(Cc4ccccc4)CC3)c2c1,0.54% (inactive)
22,COc1cccc(-n2c(SCC(=O)NCc3cccs3)nc3ccccc3c2=O)c1,0.54% (inactive)
23,O=C(c1ccc(F)cc1)N1CCC(C(=O)N2CCN(S(=O)(=O)c3cccc(Cl)c3)CC2)CC1,-5.53% (inactive)

row,Structure (SMILES),inhibition
1,CCOCCc1nnc(NC(=O)CN2C(=O)c3ccccc3C2=O)s1,-7.03% (inactive)
2,CN(C)c1ncc(C2=C(Cl)C(=O)C(N3CCCC3)=C(Cl)C2=O)s1,8.59% (inactive)
3,CN1CCN(C2=C(Cl)C(=O)C(c3cnc(N4CCCCC4)s3)=C(Cl)C2=O)CC1,18.9% (inactive)
4,COc1ccc(C(=O)C2CN(C)CC2c2ccc(Cl)cc2)cc1 (stereo not given),-2.24% (inactive)
5,CN1CC(C(=O)c2ccc(Cl)cc2)C(c2ccccc2)C1 (stereo not given),-3.51% (inactive)
6,O=[N+]([O-])c1ccc2nc(N3CCCC3)sc2c1,-13.2% (inactive)
7,COc1cc(Cl)c(C)cc1N1C(=O)CN(Cc2ccccc2)C1=S,-3.41% (inactive)
8,Cc1ccc(S(=O)(=O)N2CC(O)C[C@H]2C(=O)OCC(=O)Nc2ccc(N3CCOCC3)cc2)cc1C (stereo not given in full),-8.01% (inactive)
9,Cc1ccc(S(=O)(=O)N2CC(O)C[C@H]2C(=O)OCC(=O)N2CCN(c3ccc(F)cc3)CC2)cc1C (stereo not given in full),-4.2% (inactive)
10,O=C(CNCCC1=CCCCC1)Nc1ccccc1N1CCCCCC1,-4.99% (inactive)
11,COc1ccc(NC(=O)CNCCC2=CCCCC2)cc1,-5.53% (inactive)
12,CC(=O)Nc1ccc(NC(=O)COC(=O)C2CCCCC2)cc1,-9.9% (inactive)
13,O=C(COc1cc(F)ccc1[N+](=O)[O-])Nc1ccc(N2CCOCC2)cc1,6.79% (inactive)
14,NS(=O)(=O)c1ccc(NC(=O)COC(=O)C2CCCCC2)cc1,-11.2% (inactive)
15,CN1CCN(c2ccc(NC(=O)COc3ccccc3[N+](=O)[O-])cc2)CC1,0.13% (inactive)
16,COCc1cc(=O)[nH]c(SCC(=O)N2CCOCC2)n1,-7.79% (inactive)
17,CC(=O)NC(CC(=O)OCC(=O)N1CCN(S(=O)(=O)c2ccc(Cl)cc2)CC1)c1ccccc1 (stereo not given),-16.1% (inactive)
18,COCCN(C(=O)CSc1nnc(-c2ccncc2)n1C)c1c(N)n(CC(C)C)c(=O)[nH]c1=O,-15.9% (inactive)
19,CCSc1oc(-c2ccco2)nc1S(=O)(=O)c1ccc(F)cc1,5.79% (inactive)
20,c1ccc(COc2ccccc2CNC2CCCC2)cc1,0.14% (inactive)
21,O=C(/C=C/c1ccc(Cl)cc1)NCCCN1CCOCC1,-7.22% (inactive)
22,CCC(Sc1nc2cc(OC)c(OC)cc2c(=O)n1CCc1ccc(OC)c(OC)c1)C(=O)NCCOC (stereo not given),7.7% (inactive)
23,COc1ccc(Cn2c(CCC(=O)NCc3ccco3)nc3cccnc32)cc1,0.67% (inactive)

row,Structure (SMILES),inhibition
1,CCc1nnc(NC(=O)c2cc(-c3ccncc3)nc3ccccc23)s1,-12.1% (inactive)
2,Cc1ccc(N(C(=O)c2csnn2)C(C(=O)NC(C)(C)C)c2cccnc2)cc1 (stereo not given),-8.33% (inactive)
3,CC1CN(c2ccc([N+](=O)[O-])c(NCCOc3ccccc3)c2)CCN1 (stereo not given),4.39% (inactive)
4,CC1CN(c2ccc([N+](=O)[O-])c(NCCOc3ccc(Cl)cc3)c2)CC(C)N1 (stereo not given),20.5% (inactive)
5,COCCN1C(=O)N[C@@H](CCc2ccccc2)[C@@H](C(=O)OC)[C@H]1C,-8.6% (inactive)
6,COc1ccccc1NC(=O)CSc1nnc(CNC(=O)c2cccs2)o1,-6.38% (inactive)
7,O=C(Cn1cnc(S(=O)(=O)N2CCCCC2)c1)Nc1ccc(OC(F)(F)F)cc1,2.65% (inactive)
8,O=S(=O)(Nc1ccc2c(c1)OCCO2)c1c(F)cccc1F,-2% (inactive)
9,NNc1nc(Nc2ccccc2)nc(Nc2ccccc2)n1,-2.5% (inactive)
10,CNc1nc(Cl)nc(Nc2ccccc2)n1,6.99% (inactive)
11,O=C(CCS(=O)CCC(=O)NCc1ccccc1)NCc1ccccc1,-7.22% (inactive)
12,CCN1C(=O)/C(=C/C=C2\C=CN(CC)c3ccccc32)SC1=S,21% (inactive)
13,CCN1C(=O)/C(=C/C=C2/Sc3ccccc3N2CCO)SC1=S,8.17% (inactive)
14,CC(=O)c1ccc(N2CCN(C(=O)Cc3n[nH]c(=O)c4ccccc34)CC2)cc1,2.74% (inactive)
15,COc1cccc(CN(C)C(=O)c2cccc(OCc3ccccc3)c2)c1,5.5% (inactive)
16,Cc1cc(OC(C)C(=O)NCCN2CCOCC2)c2c(C)c(C)c(=O)oc2c1 (stereo not given),2.99% (inactive)
17,Cc1c(N=N/C(C(=O)Nc2ccccc2)=C(/O)c2ccccc2)c(=O)n(-c2ccccc2)n1C,12.5% (inactive)
18,CC(=O)/C(N=Nc1c(C)n(C)n(-c2ccccc2)c1=O)=C(\C)O,1.66% (inactive)
19,COC(=O)/C(N=Nc1c(C)n(C)n(-c2ccccc2)c1=O)=C(\C)O,8.11% (inactive)
20,CCOC(=O)/C(N=Nc1c(C)n(C)n(-c2ccccc2)c1=O)=C(/O)c1ccccc1,3.43% (inactive)
21,CCOC(=O)CC(NC(=O)c1cc2cccc(OC)c2oc1=O)c1ccc(OC)cc1 (stereo not given),-20.4% (inactive)
